# Measured values taken from the supplement of paper PMC11001985.
# Compound: C#CCNC(=O)CCSSCCC(=O)NCCc1ccc(C=O)c(C=O)c1
# Test: lysine labeling ratio R10:1 (500 µM / 50 µM probe), SILAC-ABPP in living cells; higher = lower intrinsic lysine reactivity toward the probe, active = 2 or less
# Conditions: HeLa; probe concentrations 500 vs 50 µM
# Summary of the method: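 SILAC light and heavy living HeLa cells in PBS at room temperature were labelled with 50 µM or 500 µM of an alkyne-tagged, disulfide-linked lysine probe, with forward and reverse label swaps. Mixed lysates were clicked to biotin-azide, trypsin-digested, captured on neutravidin, DTT-released, alkylated and analysed by LC-MS/MS on a TIMS-TOF Pro. R is the filtered median high-probe/low-probe MS1 peptide ratio per lysine, then the median across forward and reverse replicates. Ratios are capped at 20.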
# Chain of UniProt P17844 (P17844 whole entry): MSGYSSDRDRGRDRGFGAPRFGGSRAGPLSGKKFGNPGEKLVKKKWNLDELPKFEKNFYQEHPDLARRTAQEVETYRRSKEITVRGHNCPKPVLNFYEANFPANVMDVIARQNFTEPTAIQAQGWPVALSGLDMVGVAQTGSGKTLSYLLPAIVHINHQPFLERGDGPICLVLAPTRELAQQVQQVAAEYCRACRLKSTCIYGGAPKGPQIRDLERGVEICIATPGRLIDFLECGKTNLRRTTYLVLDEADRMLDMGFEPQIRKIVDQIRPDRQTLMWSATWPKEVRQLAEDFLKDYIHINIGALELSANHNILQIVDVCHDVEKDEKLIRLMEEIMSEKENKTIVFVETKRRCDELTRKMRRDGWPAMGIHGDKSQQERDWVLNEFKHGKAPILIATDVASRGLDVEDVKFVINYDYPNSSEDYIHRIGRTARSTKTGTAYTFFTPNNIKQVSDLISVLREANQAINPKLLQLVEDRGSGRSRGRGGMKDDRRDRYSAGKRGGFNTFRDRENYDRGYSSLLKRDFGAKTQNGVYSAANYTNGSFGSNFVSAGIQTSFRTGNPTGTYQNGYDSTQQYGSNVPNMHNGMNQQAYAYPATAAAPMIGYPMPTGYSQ
# Chain of UniProt O15230 (O15230 whole entry): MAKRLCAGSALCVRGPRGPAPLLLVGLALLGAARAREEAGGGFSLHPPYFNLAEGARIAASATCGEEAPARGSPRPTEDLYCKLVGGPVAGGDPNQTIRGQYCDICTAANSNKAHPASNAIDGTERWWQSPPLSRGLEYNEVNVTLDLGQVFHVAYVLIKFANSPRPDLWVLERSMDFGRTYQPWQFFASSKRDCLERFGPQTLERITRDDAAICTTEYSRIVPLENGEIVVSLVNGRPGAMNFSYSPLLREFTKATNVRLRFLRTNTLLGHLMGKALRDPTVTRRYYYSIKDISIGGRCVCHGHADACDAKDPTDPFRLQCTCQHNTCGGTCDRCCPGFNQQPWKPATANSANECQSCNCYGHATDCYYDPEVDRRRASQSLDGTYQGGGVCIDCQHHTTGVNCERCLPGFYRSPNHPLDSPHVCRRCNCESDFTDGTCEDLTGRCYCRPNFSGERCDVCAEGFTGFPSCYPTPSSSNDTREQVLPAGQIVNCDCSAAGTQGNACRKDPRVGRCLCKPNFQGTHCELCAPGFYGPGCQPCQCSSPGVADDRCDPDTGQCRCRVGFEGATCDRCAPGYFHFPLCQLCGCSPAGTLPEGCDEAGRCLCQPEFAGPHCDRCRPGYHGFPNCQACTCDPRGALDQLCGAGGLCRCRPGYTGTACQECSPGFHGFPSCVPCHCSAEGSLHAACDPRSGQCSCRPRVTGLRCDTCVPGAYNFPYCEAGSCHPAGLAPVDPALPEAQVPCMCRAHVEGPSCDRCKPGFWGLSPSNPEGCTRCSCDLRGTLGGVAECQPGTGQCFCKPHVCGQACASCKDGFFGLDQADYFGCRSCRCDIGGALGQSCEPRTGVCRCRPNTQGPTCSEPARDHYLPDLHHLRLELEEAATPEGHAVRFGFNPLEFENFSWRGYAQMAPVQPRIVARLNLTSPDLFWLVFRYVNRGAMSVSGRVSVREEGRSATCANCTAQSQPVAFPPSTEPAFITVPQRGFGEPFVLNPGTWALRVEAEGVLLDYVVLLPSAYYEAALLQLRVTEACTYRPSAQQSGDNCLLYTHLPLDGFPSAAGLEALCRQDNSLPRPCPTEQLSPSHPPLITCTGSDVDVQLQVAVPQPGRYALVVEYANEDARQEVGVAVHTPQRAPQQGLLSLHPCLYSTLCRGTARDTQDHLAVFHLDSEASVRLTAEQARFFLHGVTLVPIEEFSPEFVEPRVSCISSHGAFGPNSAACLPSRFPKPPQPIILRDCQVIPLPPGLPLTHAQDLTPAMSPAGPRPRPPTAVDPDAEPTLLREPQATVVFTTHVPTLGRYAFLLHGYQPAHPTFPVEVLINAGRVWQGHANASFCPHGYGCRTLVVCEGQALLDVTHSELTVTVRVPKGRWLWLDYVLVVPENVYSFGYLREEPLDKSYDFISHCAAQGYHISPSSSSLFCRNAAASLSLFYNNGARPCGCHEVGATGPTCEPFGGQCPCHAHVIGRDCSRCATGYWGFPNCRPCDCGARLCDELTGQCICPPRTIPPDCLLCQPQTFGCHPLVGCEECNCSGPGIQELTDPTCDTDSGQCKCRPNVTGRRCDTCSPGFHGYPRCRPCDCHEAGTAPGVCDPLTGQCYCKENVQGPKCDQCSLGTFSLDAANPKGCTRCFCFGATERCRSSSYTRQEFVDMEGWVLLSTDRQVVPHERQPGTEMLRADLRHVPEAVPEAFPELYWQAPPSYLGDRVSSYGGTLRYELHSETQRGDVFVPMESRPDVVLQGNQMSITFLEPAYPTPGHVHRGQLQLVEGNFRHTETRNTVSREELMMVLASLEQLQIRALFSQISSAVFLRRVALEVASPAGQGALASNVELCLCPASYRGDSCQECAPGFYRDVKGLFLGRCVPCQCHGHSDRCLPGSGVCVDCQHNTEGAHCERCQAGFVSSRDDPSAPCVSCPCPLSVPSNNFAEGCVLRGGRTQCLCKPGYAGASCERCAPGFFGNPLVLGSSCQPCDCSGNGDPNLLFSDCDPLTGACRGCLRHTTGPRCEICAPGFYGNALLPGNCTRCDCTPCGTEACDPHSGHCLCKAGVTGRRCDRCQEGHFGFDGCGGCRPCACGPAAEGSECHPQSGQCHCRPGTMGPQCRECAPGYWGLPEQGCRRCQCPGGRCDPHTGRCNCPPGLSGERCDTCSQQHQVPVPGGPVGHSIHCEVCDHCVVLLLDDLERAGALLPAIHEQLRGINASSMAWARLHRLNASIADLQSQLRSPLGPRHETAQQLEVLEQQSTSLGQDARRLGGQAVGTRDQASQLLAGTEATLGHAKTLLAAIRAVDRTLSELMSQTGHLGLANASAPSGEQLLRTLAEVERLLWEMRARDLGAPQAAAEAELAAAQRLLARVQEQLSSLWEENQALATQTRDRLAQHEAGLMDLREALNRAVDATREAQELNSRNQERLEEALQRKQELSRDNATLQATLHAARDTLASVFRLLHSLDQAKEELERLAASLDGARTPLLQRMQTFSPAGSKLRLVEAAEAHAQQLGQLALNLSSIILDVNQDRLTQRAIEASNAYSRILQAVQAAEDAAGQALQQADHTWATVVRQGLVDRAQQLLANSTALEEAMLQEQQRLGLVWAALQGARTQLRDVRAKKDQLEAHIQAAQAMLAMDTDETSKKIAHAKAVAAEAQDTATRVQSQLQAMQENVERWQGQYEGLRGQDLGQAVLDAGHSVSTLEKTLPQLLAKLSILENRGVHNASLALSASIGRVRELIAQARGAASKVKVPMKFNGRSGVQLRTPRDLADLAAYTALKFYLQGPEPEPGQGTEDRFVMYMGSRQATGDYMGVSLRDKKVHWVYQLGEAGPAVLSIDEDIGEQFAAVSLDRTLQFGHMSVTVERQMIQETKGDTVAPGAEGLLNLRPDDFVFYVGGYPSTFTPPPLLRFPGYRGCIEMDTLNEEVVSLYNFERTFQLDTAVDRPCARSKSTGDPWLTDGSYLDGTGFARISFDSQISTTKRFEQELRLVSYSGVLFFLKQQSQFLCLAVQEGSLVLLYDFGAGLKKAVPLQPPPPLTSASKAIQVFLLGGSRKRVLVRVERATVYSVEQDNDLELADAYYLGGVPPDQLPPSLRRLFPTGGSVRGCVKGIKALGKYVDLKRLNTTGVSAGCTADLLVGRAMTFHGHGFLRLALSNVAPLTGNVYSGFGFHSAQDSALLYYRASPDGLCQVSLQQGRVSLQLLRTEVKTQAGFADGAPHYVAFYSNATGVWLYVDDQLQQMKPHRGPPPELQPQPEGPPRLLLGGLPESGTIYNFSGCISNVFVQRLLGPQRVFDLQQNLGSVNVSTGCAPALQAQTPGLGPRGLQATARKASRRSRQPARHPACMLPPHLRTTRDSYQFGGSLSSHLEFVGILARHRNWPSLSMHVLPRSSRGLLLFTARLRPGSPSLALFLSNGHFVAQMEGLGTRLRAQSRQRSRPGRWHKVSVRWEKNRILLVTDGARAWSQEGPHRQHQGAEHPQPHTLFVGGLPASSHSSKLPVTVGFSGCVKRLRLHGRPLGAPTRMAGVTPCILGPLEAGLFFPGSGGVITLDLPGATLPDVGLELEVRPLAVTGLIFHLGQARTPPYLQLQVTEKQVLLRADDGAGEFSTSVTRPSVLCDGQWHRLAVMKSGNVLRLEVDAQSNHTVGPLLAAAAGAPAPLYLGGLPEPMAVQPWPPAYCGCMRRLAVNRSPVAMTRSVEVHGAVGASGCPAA
# Chain of UniProt P54826 (P54826 whole entry): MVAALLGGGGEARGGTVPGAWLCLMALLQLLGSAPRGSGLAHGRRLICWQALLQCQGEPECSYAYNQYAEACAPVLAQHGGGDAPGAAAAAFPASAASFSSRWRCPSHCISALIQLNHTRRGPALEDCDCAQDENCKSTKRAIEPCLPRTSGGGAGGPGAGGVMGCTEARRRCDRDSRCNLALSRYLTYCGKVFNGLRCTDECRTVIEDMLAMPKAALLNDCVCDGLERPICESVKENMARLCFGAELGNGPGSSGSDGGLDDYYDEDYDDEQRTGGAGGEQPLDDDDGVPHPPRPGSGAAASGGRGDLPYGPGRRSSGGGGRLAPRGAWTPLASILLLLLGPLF
# Chain of UniProt Q15366 (Q15366 whole entry): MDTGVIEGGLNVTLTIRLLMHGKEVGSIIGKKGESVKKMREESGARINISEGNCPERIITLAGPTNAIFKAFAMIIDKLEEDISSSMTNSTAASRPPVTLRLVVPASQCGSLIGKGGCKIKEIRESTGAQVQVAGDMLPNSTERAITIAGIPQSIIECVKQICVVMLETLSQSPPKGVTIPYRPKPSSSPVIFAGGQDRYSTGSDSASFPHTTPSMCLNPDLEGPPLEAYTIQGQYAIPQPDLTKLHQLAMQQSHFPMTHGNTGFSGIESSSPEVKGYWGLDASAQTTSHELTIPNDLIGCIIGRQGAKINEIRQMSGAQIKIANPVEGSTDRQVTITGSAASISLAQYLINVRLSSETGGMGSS
row,Target,lysine labeling ratio R10:1
1,GAS1 (lysine site: K137) (UniProt P54826),3.54 (inactive)
2,MSN (lysine site: K538) (UniProt P26038),4.98 (inactive)
3,DDX5 (lysine site: K490) (UniProt P17844),5.18 (inactive)
4,ANXA2 (lysine site: K204) (UniProt P07355),7.37 (inactive)
5,PCBP2 (lysine site: K322) (UniProt Q15366),4.37 (inactive)
6,LAMA5 (lysine site: K2451) (UniProt O15230),3.17 (inactive)
